Results on ten compounds are retold here after PubChem BioAssay (NCATS).

Each structure is given as a SMILES string. Unmarked numbers belong to inactive results. Inconclusive results are not listed. Active and inactive are the calls of the source. Calls come from the whole dose curve; as a rule, active = well fitted curve in the direction sought with a large enough effect; inconclusive = small, poorly fitted or top-dose-only effect, or another doubt; inactive = no such curve, though single readings can be large; an effect the other way counts as inactive or inconclusive. Numbered stars: 1 amine (or outer) side, 2 acyl side, 3 side chain; on linkers, the order of the positions; unused ones are H or OH. Bridge positions count the residues as written; N and C are the ends. Square brackets hold non-standard residues; d marks the D form. Peptide text beside a SMILES is read from it. ξ: configuration not given here. Phe(3R-OH) = O=C([C@@H](N[*:1])[C@H](O[*:3])c1ccccc1)[*:2]; NMeTrp(4-OMe) = CN[C@@H](Cc1c[nH]c2cccc(OC)c12)C(=O)O; X4 = O=C(C1CC2(c3ccc(O)cc3)c3ccccc3NC2N1[*:1])[*:2]; ξThr(3R)(O-yl) = C[C@@H](O[*:3])C(N[*:1])C(=O)[*:2]; NMeThr(3ξ) = CN[C@H](C(=O)O)C(C)O; ξW = NC(Cc1c[nH]c2ccccc12)C(=O)O; NMeL = CN[C@@H](CC(C)C)C(=O)O; NMeV = CN[C@H](C(=O)O)C(C)C; ξIle = CC[C@H](C)C(N)C(=O)O; ξY = NC(Cc1ccc(O)cc1)C(=O)O; ξV = CC(C)C(N)C(=O)O

The test system of test [1] is Zika virus NS2B-NS3 protease (linked construct). The experiment in a line: Primary screen NINDS Rhodamine qHTS for Zika virus inhibitors (AID 1347160). Note: nearly all actives have a fitted effect of over 55% in size. Note: potency is the fitted concentration of half-maximal effect. The method, boiled down:
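Single-chain NS2B-NS3 protease, 25 nM, pH 8.0; compounds preincubated 15 min. Activity: Rhodamine110 release from 1.5 microM substrate over 15 min, room temperature, data fitted to 4-parameter Hill.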
(In general: In qHTS, concentration-response curves come from the screen itself.)

Test [2] is described as follows: OV-KATE Cancer Cell Toxicity qHTS against the NCATS CANVASS Library (AID 1347345). Note: % is set by controls: 0 for no effect and ±100 for the full control effect. The method in brief: (§1)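 Viability was assessed by adding CellTiter-Glo reagent to treated cultures and reading luminescence after 15min at room temperature. Treatment lasted 72 h at 37 degrees C/5% CO2, using an 11-point series on 1000 cells/well.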
Test [3] is described as follows: HPAF-II Cancer Cell Toxicity qHTS against the NCATS CANVASS Library (AID 1347346). For activity change, negative = cytotoxicity: series mostly up to about 38 µM; % is set by controls: 0 for no effect and ±100 for the full control effect. Note: nearly all actives have a fitted effect of over 55% in size. Note: potency is the fitted concentration of half-maximal effect. The method, boiled down: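 First, HPAF-II cells are plated (1000 cells/well) and held 4 h at 37 degrees C. Next, compounds are pin-transferred as an 11-point series. After 72 h, CellTiter-Glo is added and luminescence measured.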
Test [4] in a line: OV-SAHO Cancer Cell Toxicity qHTS against the NCATS CANVASS Library (AID 1347348). Note: series mostly up to about 38 µM; % is set by controls: 0 for no effect and ±100 for the full control effect; nearly all actives have a fitted effect of over 55% in size. The method in brief:
as §1

Test [5] is described as follows: Panc-1005 Cancer Cell Toxicity qHTS against the NCATS CANVASS Library (AID 1347349). Note: series mostly up to about 38 µM; % is set by controls: 0 for no effect and ±100 for the full control effect; nearly all actives have a fitted effect of over 60% in size. The method, boiled down: as §1
Test [6] in a line: COV-362 Cancer Cell Toxicity qHTS against the NCATS CANVASS Library (AID 1347352). Note: series mostly up to about 38 µM; % is set by controls: 0 for no effect and ±100 for the full control effect. The method in brief:
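First, 1000 cells go into each well and rest for 4 hours. Next, an 11-point dilution range is pinned in. Plates then incubate 72 hours before CellTiter-Glo addition and luminescence reading.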

Test [7] in a line: A2780 Cisplatin Sensitive Ovarian Cancer Cell Toxicity qHTS against the NCATS CANVASS Library (AID 1347353). Note: nearly all actives have a fitted effect of over 60% in size. The method in brief: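 Cells are plated at 750 per well and rest for 4 hours. Compounds are added across eleven concentrations, and incubated 72 hours before ATP is quantified by luminescence.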
Test [8] in a line: HPAF-II 24hr Apoptosis Induction qHTS against the NCATS CANVASS Library (AID 1347356). Note: 0% is about no effect. The method, boiled down: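 Cells seeded at 500 per well, then compounds pin-transferred in an 11-point concentration series. After 24 hours at 37 degrees C, Caspase-Glo 3/7 was added and luminescence measured following 15 min at room temperature.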
Test [9] can be described thus: HPAF-II 12hr Apoptosis Induction qHTS against the NCATS CANVASS Library (AID 1347358). Note: 0% is about no effect. The method in brief: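 Cells plated at 500 per well are dosed with compound and incubated 12 hours at 37 degrees C. Caspase-Glo 3/7 reagent is added and, after 15 min at room temperature, luminescence proportional to caspase activity is measured.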
The nature of test [10]: HEK293 24hr Apoptosis Induction qHTS against the NCATS CANVASS Library (AID 1347359). Note: 0% is about no effect. The method in brief:
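Caspase-3/7 activation measured as luminescence from the DEVD-based Caspase-Glo reagent, 15 min at room temperature, following 24-hour compound treatment of HEK293 cells.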

Test [11] in a line: HPAF-II 18hr Apoptosis Induction qHTS against the NCATS CANVASS Library (AID 1347360). Note: 0% is about no effect. The method in brief: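 HPAF-II cells at 500/well were exposed for 18 h at 37 C to an 11-point compound series. Caspase-3/7 activity was read by Caspase-Glo luminescence after 15 min at RT.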
The target of test [12] is Luciferin 4-monooxygenase (Photinus pyralis) (UniProt P08659). The test can be described thus: Firefly luciferase counterscreen qHTS: Assay Interference Panel against the NCATS CANVASS Library (AID 1347363). Note: series mostly up to about 57 µM; 0% is about no effect. The method, boiled down:
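Luminescence inhibition readout: compounds (11-point qHTS) sat 15 min at room temperature with substrate mix (0.013 mM luciferin and ATP), then firefly luciferase was added and signal read 5 min later.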
A general note: Counterscreens check selectivity or assay interference.

Test [13] is described as follows: qHTS for ATAD5 Agonist screened against the NCATS CANVASS Library (AID 1347367).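 Note: luciferase reporter driven by ATAD5 which rises upon DNA damage; 0% is about no effect.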 The method, boiled down:
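Luciferase reporter under ATAD5 control, stably integrated in HEK293T cells (2000/well). Compounds (11 points) incubated 16 h at 37C; viability read first by CellTiter-Fluor, then luminescence reporting ATAD5 activation. MMS positive control.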

Test [14] in a line: MCF7 Cancer Cell Toxicity qHTS against the NCATS CANVASS Library (AID 1347369). For activity change, negative = cytotoxicity: series mostly up to about 46 µM; % is set by controls: 0 for no effect and ±100 for the full control effect. The method in brief: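 MCF7 cells (500/well) were exposed 72 h at 37 °C to compounds in an 11-point series. Viability was read as ATP content by CellTiterGlo luminescence.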
Test [15] can be described thus: J3T Cancer Cell Toxicity qHTS against the NCATS CANVASS Library (AID 1347371). The method in brief: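 Luminescence from CellTiterGlo, reporting cellular ATP, serves as the viability measure after 72 hr compound treatment of J3T canine glioma cells seeded at 500 cells/well.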
Test [16] in a line: qHTS for Inflammasome Signaling Inhibitors: IL-1-beta AlphaLISA screen against the NCATS CANVASS Library (AID 1347379).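 For activity change, negative = inhibition: secreted IL-1B measured as AlphaLISA emission at 615 nm; % is set by controls: 0 for no effect and ±100 for the full control effect; lower signal means less IL-1B release which is the wanted effect.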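 Note: human THP-1 cells primed with LPS then triggered with ATP.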 The method in brief: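 Secreted IL-1B from human THP-1 cells quantified by AlphaLISA 16 hr after compound addition (final up to 57.5 uM). A 1 hr compound pretreatment preceded inflammasome activation with 250 ng/mL LPS plus 1.25 mM ATP (final).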

Sequence of Luciferin 4-monooxygenase (Photinus pyralis) (P08659 whole entry, looked up): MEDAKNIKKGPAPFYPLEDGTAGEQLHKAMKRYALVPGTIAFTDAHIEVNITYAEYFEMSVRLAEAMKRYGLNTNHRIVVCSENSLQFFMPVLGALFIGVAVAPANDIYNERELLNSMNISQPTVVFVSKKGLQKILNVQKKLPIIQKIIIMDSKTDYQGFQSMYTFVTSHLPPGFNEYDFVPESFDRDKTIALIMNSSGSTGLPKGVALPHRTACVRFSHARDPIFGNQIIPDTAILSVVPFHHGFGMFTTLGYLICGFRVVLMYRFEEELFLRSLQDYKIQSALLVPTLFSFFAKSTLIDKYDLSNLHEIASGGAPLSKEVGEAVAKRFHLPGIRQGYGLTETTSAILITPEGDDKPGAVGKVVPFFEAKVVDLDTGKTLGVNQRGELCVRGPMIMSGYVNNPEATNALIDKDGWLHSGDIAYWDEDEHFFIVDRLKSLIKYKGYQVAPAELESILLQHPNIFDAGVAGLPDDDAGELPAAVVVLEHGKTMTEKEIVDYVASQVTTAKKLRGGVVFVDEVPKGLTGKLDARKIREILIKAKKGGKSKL

Take `CC[C@H](C)[C@H](NC(=O)C(Cc1ccc(O)cc1)NC(=O)C(Cc1c[nH]c2ccccc12)NC(=O)[C@H](C)N)C(=O)N1C(C(=O)NC(Cc2ccc(O)cc2)C(=O)O)CC2(c3ccc(O)cc3)c3ccccc3NC12` (stereo not given in full) (H-A[ξW][ξY]I[X4][ξY]-OH): the Potency in test [1] was 9.84 µM (active). Besides, the Potency result in [2], in test [3], in [4], in [5], in test [6] and in [7] was “inactive” in each case. Moreover, the Potency entry in test [9], in test [10], in [11], in test [12], in [13] and in test [14] was “inactive” in each case. For the same compound, the Potency result in test [15] and in test [16] was “inactive” in each case. In test [8], the outcome was inactive.
Turning to `C=C1/C=C\C(CCC)=C\c2csc(n2)C(C)NC(=O)C[C@@]2(CC(=O)O)CCC(=C)[C@H](C1)S2` (stereo not given in full), the Potency in [1] was 2.77 µM (active). Also, the Potency result in [2], in test [3], in test [4], in [5], in test [6] and in test [7] was “inactive” in each case. The Potency result in [9], in test [10], in [11], in test [12], in test [13] and in test [14] was “inactive” each time. In addition, the Potency entry in [15] and in test [16] was “inactive” each time. The outcome in [8] was inactive.
With `CC[C@H](C)C(NC(=O)[C@@H](NC)C(C)C)C(=O)NC1C(=O)N(C)[C@@H](C(C)O)C(=O)N[C@@H](C(C)C)C(=O)N(C)[C@@H](CC(C)C)C(=O)NC(C(C)C)C(=O)N(C)[C@@H](C(C)C)C(=O)N(C)[C@@H](Cc2c[nH]c3cccc(OC)c23)C(=O)N[C@@H](C(C)C)C(=O)N[C@@H]([C@H](O)c2ccccc2)C(=O)N[C@@H](C(C)C)C(=O)O[C@@H]1C` (stereo partly drawn) (H-[NMeV][ξIle][ξThr(3R)(O-yl)][NMeThr(3ξ)]V[NMeL][ξV][NMeV][NMeTrp(4-OMe)]V[Phe(3R-OH)]V; ester 3-C), the Potency entry in test [1], in test [2], in [4], in test [5], in [6] and in [7] was “inactive” each time. Besides, the Potency entry in test [9], in test [10], in [11], in test [12], in [13] and in test [14] was “inactive” throughout. The Potency entry in test [15] and in test [16] was “inactive” in each case. Also, the Potency in test [3] is 11.9 µM (active). In addition, in test [8], the compound was classed as inactive.
Turning to `CO[C@@H]1[C@H](O)[C@@H](C)O[C@@H](OC[C@@H]2C(C)OC(=O)/C=C/[C@H](C)C(O[C@@H]3O[C@H](C)CC4(OC(=O)O[C@@H]4C)C3O)[C@@H](C)CC(C)C(=O)CC[C@H]3OC23)[C@@H]1OC` (stereo not given in full), the Potency in [1] is 49.3 µM (active). Also, the Potency result in [2], in test [3], in test [4], in test [5], in [6] and in test [7] was “inactive” throughout. Also, the Potency entry in [9], in test [10], in test [11], in test [12], in [13] and in test [14] was “inactive” each time. Moreover, the Potency entry in test [15] and in test [16] was “inactive” each time. Further, the compound was called inactive in [8].
Regarding `C=C1C[C@@]23C=CC(=O)[C@@](C)(CCC(=O)Nc4c(OC5O[C@H](CO)[C@@H](O)[C@H](O)[C@H]5O)ccc(C(=O)O)c4O)C2C[C@@H]1CC3` (stereo not given in full), in [1], the Potency is 39.2 µM (active). The Potency result in [2], in test [3], in [4], in test [5], in [6] and in [7] was “inactive” each time. For the same compound, the Potency entry in [9], in test [10], in test [11], in test [12], in test [13] and in [14] was “inactive” throughout. In addition, the Potency result in [15] and in test [16] was “inactive” in each case. The result in test [8] was inactive.
In the case of `C[C@@H]1C(=O)[C@]23CC[C@H]1C[C@]21O[C@H]2C(C)(C)C=CC(=O)[C@]23COC1=O`, the Potency entry in test [1], in [2], in [3], in test [4], in [5] and in test [6] was “inactive” throughout. For the same compound, the Potency entry in [7], in test [9], in test [10], in test [11], in [12] and in test [13] was “inactive” in each case. The Potency entry in test [14], in test [15] and in test [16] was “inactive” in each case. The call in test [8] was inactive.
Turning to `C/C=C/C[C@@H](C)[C@@H](O)[C@H]1C(=O)N[C@@H](CC)C(=O)N(C)CC(=O)N(C)[C@@H](CC(C)C)C(=O)N[C@@H](C(C)C)C(=O)N(C)[C@@H](CC(C)C)C(=O)N[C@@H](C)C(=O)N[C@H](C)C(=O)N(C)[C@@H](CC(C)C)C(=O)N(C)[C@@H](CC(C)C)C(=O)N(C)[C@H](C(C)C)C(=O)N1C`, the Potency entry in test [1] is “inactive”.
`COc1ccc2oc3c(OC)c(OC)c(OC)c(OC)c3c(=O)c2c1`: the Potency entry in [1] was “inactive”. For the same compound, the activity change, negative = cytotoxicity in test [2] is -4.56% [at 7.64 µM]; in test [3], -3.19% [at 7.64 µM]; in [4] it was -19.6% [at 7.64 µM]; in [5] it was -8.03% [at 7.64 µM]; in test [6], -3.36% [at 7.64 µM]; in test [14], 0.434% [at 9.17 µM]. The activity change, negative = cytotoxicity in test [15] is -8.53% [at 9.19 µM]. Besides, the outcome in [7] is “inactive [at 9.19 µM]”; in test [16] it was “inactive [at 11.5 µM]”. Further, the caspase activation in test [8] is 1.51% [at 9.19 µM]; in test [9], 5.91% [at 9.19 µM]; in test [11], 4.09% [at 9.19 µM]. The activation was -1% [at 9.19 µM] in test [10] and 0.941% [at 9.19 µM] in test [13]. For the same compound, the activity change, negative = inhibition in [12] is -22.3% [at 11.5 µM].
Consider `C[C@@H]1O[C@H](c2c(O)cc(O)c3c(=O)cc(-c4ccc(O)cc4)oc23)[C@H](O)[C@H](O)[C@H]1O`, for which the Potency in test [1] was 34.9 µM (active). The Potency result in test [2], in [3], in test [4], in [5], in [6] and in test [7] was “inactive” each time. Moreover, the Potency result in test [9], in [10], in test [11], in test [12], in test [13] and in test [14] was “inactive” in each case. Further, the Potency entry in test [15] and in [16] was “inactive” in each case. Also, in [8], the outcome was inactive.
Turning to `C=C[C@@]1(C)CC[C@@H]([C@H](C)C(=O)/C=C/C(C)C)O1`, the Potency result in test [1], in test [2], in test [3], in test [4], in [5] and in test [6] was “inactive” throughout. Further, the Potency entry in test [7], in test [9], in test [10], in [11], in [12] and in test [13] was “inactive” throughout. The Potency result in [14], in test [15] and in test [16] was “inactive” each time. Moreover, the outcome in [8] was inactive.
